Test results published in PubChem BioAssay AID1159580 (chemical genetic matrix, 2015).
Out of some 5,500 compounds screened, about 2,000 (36%) were called active. Another 18% or so got no clear call; they are omitted. No stated cut-off is given here; in the data, active means normalized growth mostly below about 0.91 (no sharp cut-off); inconclusive means no clear call, values can overlap the other calls; inactive means mostly above about 0.92. This is one part of the list.

Assay: chemical genetic growth profiling, strain panel (AID 1159580);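 further: tested at 20 µM; growth read once vehicle control cultures reached saturation at 30 °C; 1 = growth at the plate median or of vehicle wells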
Settings: growth OD

Measured: normalized growth

COc1ccc(-c2cc(C(F)F)nn2-c2ccc(S(N)(=O)=O)cc2)cc1F
inactive: S. cerevisiae deletion strains, locus YJR075W, strain HOC1, stronger effect = lower value 1.01 | S. cerevisiae deletion strains, locus YKL009W, strain mrt4, stronger effect = lower value 1.02 | S. cerevisiae deletion strains, locus YKL068W, stronger effect = lower value 1 | S. cerevisiae deletion strains, locus YKL085W, strain MDH1 (second series), stronger effect = lower value 1 | S. cerevisiae deletion strains, locus YKL085W, strain MDH1, stronger effect = lower value 1 | S. cerevisiae deletion strains, locus YKL160W, strain elf1, stronger effect = lower value 0.995 | S. cerevisiae deletion strains, locus YKL190W, strain CNB1, stronger effect = lower value 1 | S. cerevisiae deletion strains, locus YKR001C, strain vps1, stronger effect = lower value 1.01 | S. cerevisiae deletion strains, locus YKR026C, strain gcn3, stronger effect = lower value 1 | S. cerevisiae deletion strains, locus YKR091W, strain srl3, stronger effect = lower value 1.01 | S. cerevisiae deletion strains, locus YLL001W, strain dnm1, stronger effect = lower value 0.994 | S. cerevisiae deletion strains, locus YLL026W, stronger effect = lower value 1 | S. cerevisiae deletion strains, locus YLL041C, strain sdh2, stronger effect = lower value 1.01 | S. cerevisiae deletion strains, locus YLR027C, strain aat2, stronger effect = lower value 1 | S. cerevisiae deletion strains, locus YLR039C, strain RIC1, stronger effect = lower value 1.01 | S. cerevisiae deletion strains, locus YLR058C, strain SHM2, stronger effect = lower value 1.01 | S. cerevisiae deletion strains, locus YLR102C, strain apc9, stronger effect = lower value 1.01 | S. cerevisiae deletion strains, locus YLR113W, strain HOG1, stronger effect = lower value 1.05 | S. cerevisiae deletion strains, locus YLR221C, strain rsa3, stronger effect = lower value 1 | S. cerevisiae deletion strains, locus YLR258W, strain gsy2, stronger effect = lower value 1.01 | S. cerevisiae deletion strains, locus YLR262C, strain YPT6 (second series), stronger effect = lower value 1.01 | S. cerevisiae deletion strains, locus YLR262C, strain YPT6, stronger effect = lower value 0.992 | S. cerevisiae deletion strains, locus YLR268W, strain sec22, stronger effect = lower value 0.992 | S. cerevisiae deletion strains, locus YLR320W, strain mms22, stronger effect = lower value 0.962 | S. cerevisiae deletion strains, locus YLR330W, strain CHS5, stronger effect = lower value 1.01 | S. cerevisiae deletion strains, locus YLR342W, strain FKS1 (second series), stronger effect = lower value 1.08 | S. cerevisiae deletion strains, locus YLR342W, strain FKS1, stronger effect = lower value 0.991 | S. cerevisiae deletion strains, locus YLR357W, strain rsc2, stronger effect = lower value 0.995 | S. cerevisiae deletion strains, locus YLR370C, strain arc18, stronger effect = lower value 1.02 | S. cerevisiae deletion strains, locus YLR371W, strain rom2, stronger effect = lower value 1.03 | S. cerevisiae deletion strains, locus YLR384C, strain iki3, stronger effect = lower value 1 | S. cerevisiae deletion strains, locus YLR418C, strain cdc73, stronger effect = lower value 0.951 | S. cerevisiae deletion strains, locus YML016C, strain PPZ1, stronger effect = lower value 1 | S. cerevisiae deletion strains, locus YML032C, strain rad52, stronger effect = lower value 1.05 | S. cerevisiae deletion strains, locus YML120C, strain ndi1, stronger effect = lower value 0.999 | S. cerevisiae deletion strains, locus YML124C, strain tub3, stronger effect = lower value 1.01 | S. cerevisiae deletion strains, locus YMR058W, strain fet3, stronger effect = lower value 0.995 | S. cerevisiae deletion strains, locus YMR078C, strain ctf18, stronger effect = lower value 1.02 | S. cerevisiae deletion strains, locus YMR125W, strain sto1, stronger effect = lower value 1.02 | S. cerevisiae deletion strains, locus YMR129W, stronger effect = lower value 1.01 | S. cerevisiae deletion strains, locus YMR205C, strain PFK2, stronger effect = lower value 0.976 | S. cerevisiae deletion strains, locus YMR223W, strain ubp8, stronger effect = lower value 1.04 | S. cerevisiae deletion strains, locus YMR231W, strain pep5, stronger effect = lower value 1 | S. cerevisiae deletion strains, locus YMR263W, strain SAP30, stronger effect = lower value 0.996 | S. cerevisiae deletion strains, locus YMR307W, strain GAS1, stronger effect = lower value 1.04 | S. cerevisiae deletion strains, locus YNL067W, strain RPL9B, stronger effect = lower value 0.996 | S. cerevisiae deletion strains, locus YNL071W, strain lat1, stronger effect = lower value 0.996 | S. cerevisiae deletion strains, locus YNL128W, strain TEP1, stronger effect = lower value 1 | S. cerevisiae deletion strains, locus YNL153C, strain GIM3, stronger effect = lower value 0.982 | S. cerevisiae deletion strains, locus YNL183C, strain NPR1, stronger effect = lower value 1 | S. cerevisiae deletion strains, locus YNL209W, strain ssb2, stronger effect = lower value 1.01 | S. cerevisiae deletion strains, locus YNL233W, strain BNI4, stronger effect = lower value 1.01 | S. cerevisiae deletion strains, locus YNL248C, strain rpa49, stronger effect = lower value 0.996 | S. cerevisiae deletion strains, locus YNL250W, strain rad50, stronger effect = lower value 1.02 | S. cerevisiae deletion strains, locus YNL271C, strain bni1, stronger effect = lower value 1.02 | S. cerevisiae deletion strains, locus YNL298W, strain CLA4, stronger effect = lower value 1.02 | S. cerevisiae deletion strains, locus YNL307C, strain MCK1, stronger effect = lower value 1.03 | S. cerevisiae deletion strains, locus YNL322C, strain KRE1 (second series), stronger effect = lower value 1 | S. cerevisiae deletion strains, locus YNL322C, strain KRE1, stronger effect = lower value 1 | S. cerevisiae deletion strains, locus YNR049C, strain mso1, stronger effect = lower value 1.01 | S. cerevisiae deletion strains, locus YNR052C, strain pop2, stronger effect = lower value 1.03 | S. cerevisiae deletion strains, locus YOL006C, strain TOP1, stronger effect = lower value 1.02 | S. cerevisiae deletion strains, locus YOL012C, strain htz1 1.3 | S. cerevisiae deletion strains, locus YOL147C, strain pex11, stronger effect = lower value 1.01 | S. cerevisiae deletion strains, locus YOR001W, strain rrp6, stronger effect = lower value 1.01 | S. cerevisiae deletion strains, locus YOR061W, strain CKA2, stronger effect = lower value 1 | S. cerevisiae deletion strains, locus YOR069W, strain VPS5, stronger effect = lower value 1 | S. cerevisiae deletion strains, locus YOR070C, strain gyp1, stronger effect = lower value 1 | S. cerevisiae deletion strains, locus YOR080W, strain dia2, stronger effect = lower value 0.99 | S. cerevisiae deletion strains, locus YOR083W, strain WHI5, stronger effect = lower value 0.989 | S. cerevisiae deletion strains, locus YOR106W, strain vam3, stronger effect = lower value 0.993 | S. cerevisiae deletion strains, locus YOR136W, strain idh2, stronger effect = lower value 1.02 | S. cerevisiae deletion strains, locus YOR144C, strain elg1, stronger effect = lower value 1.01 | S. cerevisiae deletion strains, locus YOR184W, strain ser1, stronger effect = lower value 1.05 | S. cerevisiae deletion strains, locus YOR231W, strain MKK1, stronger effect = lower value 1.04 | S. cerevisiae deletion strains, locus YOR265W, strain rbl2, stronger effect = lower value 1.01 | S. cerevisiae deletion strains, locus YOR270C, strain vph1, stronger effect = lower value 0.976 | S. cerevisiae deletion strains, locus YOR290C, strain snf2, stronger effect = lower value 1.01 | S. cerevisiae deletion strains, locus YOR316C, strain cot1, stronger effect = lower value 1.01 | S. cerevisiae deletion strains, locus YPL051W, strain arl3, stronger effect = lower value 0.991 | S. cerevisiae deletion strains, locus YPL055C, strain LGE1, stronger effect = lower value 0.97 | S. cerevisiae deletion strains, locus YPL078C, strain atp4, stronger effect = lower value 0.998 | S. cerevisiae deletion strains, locus YPL106C, strain sse1, stronger effect = lower value 0.993 | S. cerevisiae deletion strains, locus YPL240C, strain hsp82, stronger effect = lower value 0.99 | S. cerevisiae deletion strains, locus YPL241C, strain CIN2, stronger effect = lower value 0.999 | S. cerevisiae deletion strains, locus YPL256C, strain CLN2, stronger effect = lower value 1.09 | S. cerevisiae deletion strains, locus YPR119W, strain clb2, stronger effect = lower value 1 | S. cerevisiae deletion strains, locus YPR141C, strain kar3, stronger effect = lower value 1.01 | S. cerevisiae deletion strains, locus YPR163C, strain tif3, stronger effect = lower value 1 | S. cerevisiae deletion strains, locus YPR167C, strain met16, stronger effect = lower value 1.01 | S. cerevisiae deletion strains, strain wtn01, stronger effect = lower value 1.02 | S. cerevisiae strains, strain wild type, stronger effect = lower value 1.01
